Screening data deposited in PubChem by National Center for Advancing Translational Sciences (NCATS).
In the library only some 17% were active in any assay of this set; here they are far more common.
HT1080 IDH1KD tx: HT-1080 IDH1 knockdown cell toxicity (counter line) | HT-1080 IDH1 knockdown viability, ATP luminescence, 48 h | Potency, µM (titrated, usually from 46.1 µM), without a hit: at the highest dose activity, negative = toxicity, hits mostly cytotoxic | 360,000 compounds, 2% hits;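 further: 0% = DMSO wells and -100% = cell-free medium wells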
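% activity derives from luminescence (CellTiter-Glo), normalised to DMSO and no-cell wells. HT-1080-IDH1KD cells, 750/well, had 48 h compound exposure at 37 °C.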
TDP1 cell noCPT: qHTS for Inhibitors of human tyrosyl-DNA phosphodiesterase 1 (TDP1): qHTS in cells in absence of CPT. Potency, µM (top dose mostly 46.2 µM), without a hit: at the top dose activity change, negative = growth inhibition, hits mostly inhibitors. DT40 Tdp1-/- hTDP1 cells, no CPT, ATP luminescence, 48 h. AID 686978, 2013. 420,000 compounds, 15% hits; further: on the % scale 0 is the no-effect control and ±100 the full control effect; nearly all actives have a fitted effect of over 55% in size
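Readout: luminescence from CellTiter-Glo after 30 min in the dark at RT. Cells: DT40 Tdp1-/- with stable hTDP1, 400/well. Exposure: compounds alone, ≥48 hr, 37 °C.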
TGFb inhibitor: blocks TGF-b signaling. HepG2 CAGA-GFP TGF-b/SMAD3 reporter, GFP fluorescence, 18 h; TGF-beta stimulated, 500 pg/mL final. Potency, µM (titrated, usually from 46.1 µM), inactives show at the highest dose activity, negative = inhibition, actives largely listed as inhibitors. 410,000 compounds, 1.2% hits; further: on the % scale 0 is the no-effect control and ±100 the full control effect; nearly all actives have a fitted effect of over 65% in size
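HEPG2 CAGA-GFP cells (1000/well, DMEM with 1% FBS) were pre-incubated 2 h at 37 degrees C, given compound by pin tool, then stimulated with TGF-beta at 500 pg/mL final for 18 h before per-cell GFP fluorescence imaging.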
DT40 TDP1 CPT: DT40-hTDP1 cell growth loss with CPT. chicken DT40 Tdp1-/-;hTDP1 cells + 20 nM CPT, ATP luminescence, 48 h. AID 686979. Potency, µM (doses to about 46.2 µM), for the others: top-dose activity change, negative = growth inhibition, hits mostly inhibitors. 420,000 compounds, 12% hits; further: on the % scale 0 is the no-effect control and ±100 the full control effect; nearly all actives have a fitted effect of over 55% in size
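Cell growth measured by CellTiter-Glo luminescence after a minimum 48 h, 37 C compound exposure with 20 nM CPT in Tdp1-knockout DT40 cells stably expressing hTDP1, seeded 400/well; qHTS titration format.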
HT1080-NT tox: kills 2HG-producing HT-1080-NT fibrosarcoma cells; Potency, µM (series often up to 46.1 µM), for inactives: top-dose activity, negative = less viability, actives largely listed as cytotoxic; 360,000 compounds, 1.6% hits; HT-1080-NT fibrosarcoma viability, CellTiter-Glo ATP luminescence, 48 h;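 further: NT is the 2HG producing partner of a matched IDH1 knockdown line; 0% = DMSO-treated cells and -100% = media-only wells without cells; nearly all actives have a fitted effect of over 55% in size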
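HT-1080-NT fibrosarcoma cells (2HG-overproducing), 750 cells/well in RPMI with 5% FBS, dosed after 2 h and incubated 48 h at 37C. CellTiter-Glo luminescence normalized to DMSO and no-cell wells; concentration-response curves fitted and classed.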
HepG2 tox: HepG2 cytotoxicity, counter-screen for TGF-b inhibitors; HepG2 CAGA-GFP viability, ATP luminescence, 18 h; Potency, µM (highest dose often 46.1 µM), for inactives: top-dose activity change, negative = cytotoxicity, usual class: cytotoxic; 410,000 compounds, 0.76% hits
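HepG2 CAGA-GFP cells (1000/well, DMEM with 1% FBS) received compound, then TGF-beta at 500 pg/mL final, and were incubated 18 hours at 37 degrees C. Viability was read by CellTiter-Glo luminescence. Media-only wells were set as complete cell-killing and DMSO as no toxicity.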
Active calls of the source: *; u = inconclusive; x = no result given. The call rests on the fitted dose curve; in most records, active means well fitted curve in the direction sought with a large enough effect; inconclusive means small, poorly fitted or top-dose-only effect, or another doubt; inactive means no such curve, though single readings can be large; an effect the other way counts as inactive or inconclusive. Potency means the concentration at half of the fitted maximal effect.

SMILES	HT1080 IDH1KD tx	TDP1 cell noCPT	TGFb inhibitor	DT40 TDP1 CPT	HT1080-NT tox	HepG2 tox
Cc1nn(-c2ccccc2)c2sc(C(=O)Nc3ccc(Br)cc3)cc12	x	16µM*	-19%	u	x	0%
CCOc1ccc(-n2c(/C=C/c3cccc(F)c3)nc3cc(OC)c(OC)cc3c2=O)cc1	x	9.2µM*	u	9.2µM*	x	-29%
CCc1ccc(NC(=O)CSc2nc3cc(C(=O)OC)ccc3c(=O)n2Cc2ccco2)cc1	-5%	10µM*	-5%	16µM*	-14%	-1%
Cc1ccc(S(=O)(=O)N2CCc3ccccc3C2CN2C(=O)c3ccccc3C2=O)cc1 (stereo unspecified)	-2%	11µM*	0%	22µM*	-10%	-22%
O=C(Cc1n[nH]c(=O)[nH]c1=O)N/N=C/c1c(O)ccc2ccccc12	1%	-1%	5%	19%	1%	6%
COc1cccc(C(=O)Oc2ccc3ccc(O)cc3c2)c1	11%	11%	-5%	-2%	3%	-7%
COc1ccccc1OCC(O)Cn1c(Br)nc2c1c(=O)[nH]c(=O)n2C (stereo unspecified)	-1%	15µM*	-4%	u	-7%	-3%
CC1=C([N+](=O)[O-])C(c2cccc(Br)c2)C2=C(N1)c1ccccc1C2=O (stereo unspecified)	1.3µM*	1.8µM*	u	1µM*	1.3µM*	-32%
O=C(Nc1ccccc1)Oc1cccc(Br)c1	1%	-23%	-21%	1%	-12%	5%
Cc1cccn2c(=O)c3cc(C(=O)N4CCN(Cc5ccccc5)CC4)sc3nc12	-1%	-22%	-3%	u	-10%	-18%
Cc1ccnc2nc(C(=O)OCC(=O)N(Cc3ccccc3)C(C)C)nn12	4%	-18%	9%	2%	7%	7%
COc1ccc(NCc2cccn2-c2nnc(N3CCCCC3)s2)cc1OC	x	16µM*	-4%	u	x	-22%
COc1ccc(CNC(=O)c2cc3cccc(O)c3oc2=N)cc1	-3%	-24%	u	u	-3%	-12%
S=C(Nc1ccc(Br)cc1Cl)N1CCCC1	3%	8%	2%	19%	3%	2%
CS(=O)(=O)N1CCC2(CCN(c3cccc(-c4ccccc4)c3)CC2)CC1	x	21µM*	x	u	x	x
Cc1ccc(-c2nc(SC(C)C(=O)c3c(N)n(C)c(=O)n(C)c3=O)n[nH]2)cc1 (stereo unspecified)	8%	23µM*	-10%	u	4%	-1%
C=CCNC(=O)/C(C#N)=C/c1ccccc1Cl	3%	u	-1%	u	-18%	-2%
Cc1ccc(-n2nnc3c(=O)oc4ccccc4c32)cc1	u	21µM*	u	5.8µM*	u	-10%
CCOC(=O)C1(Cc2ccccc2C)CCCN(C(=O)c2ccc(OC)o2)C1 (stereo unspecified)	-3%	-11%	-7%	u	0%	-23%
c1ccc(CCNc2ncnc3sccc23)nc1	u	7.3µM*	-19%	6.5µM*	-22%	-41%
Cc1ccc(S(=O)(=O)NNC(=O)C2Cc3c(ccc4ccccc34)O2)cc1 (stereo unspecified)	-23%	23µM*	6%	u	u	-18%
C=CCN1C(=O)CSC1=Nc1ccc(NC(C)=O)cc1	3%	-5%	7%	10%	0%	14%
CC(C)(C)C(=O)Nc1cccc(C(=O)OCc2cc(=O)n3nc(C4CC4)sc3n2)c1	x	18µM*	-2%	u	x	2%
O=C(/C=C/c1ccc(Cl)cc1Cl)Nc1cccc(S(=O)(=O)NC2=NCCC2)c1	u	u	u	16µM*	-9%	-25%
Cc1ccccc1Cn1ccc(NC(=O)c2cnn3c(C(F)(F)F)cc(-c4ccco4)nc23)n1	3%	15µM*	-22%	u	-7%	2%
SMILES	HT1080 IDH1KD tx	TDP1 cell noCPT	TGFb inhibitor	DT40 TDP1 CPT	HT1080-NT tox	HepG2 tox
O=C(NCCn1cc(SCc2ccc(C(F)(F)F)cc2)c2ccccc21)c1ccccc1F	x	u	u	u	x	-29%
Cc1ccc(OCCOCCn2ccnc2)c(Br)c1	-7%	23µM*	13%	-26%	-1%	-1%
Cc1cccc(N2C(=O)C(Cl)=C(Nc3c(C)n(C)n(-c4ccccc4)c3=O)C2=O)c1C	3%	u	-17%	u	-6%	-8%
CCc1ccc(NCc2cccn2-c2nnc(N3CCCCCC3)s2)cc1	x	16µM*	x	21µM*	x	-41%
CN(C)c1ncnc2ccc(-c3cccnc3)cc12	x	23µM*	x	12µM*	x	x
COc1ccc(-n2c(=O)c3ccccc3n(Cc3ccc(F)cc3Cl)c2=O)cc1OC	x	-1%	u	-5%	x	-8%
CC(/C=N/Nc1nc2ccccc2[nH]1)=C\c1ccccc1	u	u	u	15µM*	u	-40%
O=C(N/N=C/c1ccc2c(c1)OCO2)c1cc(-c2ccncc2)nc2ccccc12	2.6µM*	4.1µM*	-31%	3.7µM*	u	-1%
COc1cc2oc(-c3ccc(O)cc3)cc(=O)c2c(O)c1OC	-5%	18µM*	-11%	-88%	-1%	-17%
COc1cc(NC(=O)c2ccccc2)c(OC)cc1NC(=O)CN1C(=O)NC2(CCCCC2C)C1=O (stereo unspecified)	0%	-29%	2%	-31%	3%	-7%
Cc1ccc(Cn2c(=N)c(C(=O)NCc3ccco3)cc3c(=O)n4ccccc4nc32)cc1	-6%	11µM*	-2%	11µM*	-10%	-14%
CCCCCOC(=O)CSc1ncnc2sc3c(c12)CCC(C)C3 (stereo unspecified)	x	-11%	1%	-15%	x	0%
Nc1ncnc2c1nc(Cl)n2C1OC(CO)C(O)C1O (stereo unspecified)	x	0.46µM*	x	0.37µM*	x	x
CCN1C(C(=O)c2ccccc2)=C(OC(=O)COc2ccc(OC)cc2)c2ccccc2S1(=O)=O	x	4.6µM*	-10%	5.2µM*	x	-7%
